Screens deposited in PubChem BioAssay by National Center for Advancing Translational Sciences (NCATS).
Shown are actives, neighbours in structure and some others; about 10% of the full set was active somewhere.
ALDH1A1 inh – qHTS Assay for Inhibitors of Aldehyde Dehydrogenase 1 (ALDH1A1). AID 1030, 2008. Potency, µM (top dose mostly 75.3 µM), for the others: top-dose activity, negative = inhibition, actives largely listed as inhibitors. Aldehyde dehydrogenase 1A1 (Homo sapiens), P00352. 7.3% of 220,000 active. Purified ALDH1A1, NADH fluorescence, propionaldehyde substrate;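 also: potency is read from the fitted curve at half-maximal effect; plate controls were no enzyme wells and a reference inhibitor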
HPGD block – qHTS Assay for Inhibitors of HPGD (15-Hydroxyprostaglandin Dehydrogenase); 15-hydroxyprostaglandin dehydrogenase [NAD(+)] (Homo sapiens), P15428; purified HPGD, NADH fluorescence kinetic, PGE2 substrate; Potency, µM, without a hit: top-dose activity change, negative = inhibition, hits mostly inhibitors; 4.3% of 150,000 active; also: potency is read from the fitted curve at half-maximal effect
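NADH formation kinetics: reaction with 30 uM PGE2 and 1 mM NAD+ (final), 20 nM enzyme, Tris-HCl pH 8 with Tween 20, after 15 min compound preincubation at room temperature. Fluorescence change, last versus first of five reads.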
ALOX12 inhib – qHTS Assay for Inhibitors of 12-hLO (12-human lipoxygenase) | Potency, µM (doses to about 57.1 µM), for inactives: at the highest dose activity change, negative = inhibition, hits mostly inhibitors | 0.12% of 150,000 active | purified 12-hLO, xylenol orange hydroperoxide absorbance | Polyunsaturated fatty acid lipoxygenase ALOX12 (Homo sapiens), P18054; active = well fitted inhibition curve with a large enough effect; inconclusive = small, poorly fitted or top-dose-only effect; also: potency is read from the fitted curve at half-maximal effect; nearly all actives have a fitted effect of over 55% in size
Target sequence (P18054 whole entry, looked up): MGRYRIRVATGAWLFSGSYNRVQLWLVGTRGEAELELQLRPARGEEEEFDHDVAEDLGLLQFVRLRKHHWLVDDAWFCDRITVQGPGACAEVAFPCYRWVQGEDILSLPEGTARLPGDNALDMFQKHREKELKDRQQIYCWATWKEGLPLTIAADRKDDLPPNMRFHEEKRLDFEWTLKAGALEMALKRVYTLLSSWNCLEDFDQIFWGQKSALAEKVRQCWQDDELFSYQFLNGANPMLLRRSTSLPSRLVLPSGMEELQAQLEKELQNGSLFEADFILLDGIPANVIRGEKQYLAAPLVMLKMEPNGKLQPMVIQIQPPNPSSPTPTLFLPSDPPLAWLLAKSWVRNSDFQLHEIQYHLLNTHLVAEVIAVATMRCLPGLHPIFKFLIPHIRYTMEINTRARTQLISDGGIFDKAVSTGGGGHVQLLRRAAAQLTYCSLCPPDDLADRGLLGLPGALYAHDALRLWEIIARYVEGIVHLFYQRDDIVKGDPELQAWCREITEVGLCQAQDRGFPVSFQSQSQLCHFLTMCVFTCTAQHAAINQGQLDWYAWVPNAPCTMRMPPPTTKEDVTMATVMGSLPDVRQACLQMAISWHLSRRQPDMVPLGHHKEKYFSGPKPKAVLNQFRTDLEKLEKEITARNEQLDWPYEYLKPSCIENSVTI
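Hydroperoxide output read as Fe(III)-xylenol orange absorbance, 573-to-405 nm ratio, after 30 min reaction with 40 uM arachidonic acid. Enzyme: 150 nM purified human 12hLO, 15 min compound preincubation; 25 mM Hepes pH 7.0, room temperature.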
PNC assembly inh – High Content Assay for Compounds that inhibit the Assembly of the Perinucleolar Compartment. PC3M PTB-GFP, PNC prevalence imaging, 16 h; stronger effect = lower value. activity change (PNC), negative = inhibition, % at 10 µM. 3.1% of 140,000 active. AID 2417, 2010;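 active = readout at or below -70, meaning at least 70% loss of cells showing the perinucleolar compartment, a nuclear body marking cancer cells; inconclusive = readout between -30 and a set limit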;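 also: plate controls were DMSO wells for no effect and camptothecin positive control wells for full effect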
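Compounds are pinned in duplicate onto adhered PC3M cells stably expressing GFP-tagged PTB and incubated 16 h at 37 C. Cells are then fixed, nuclei stained with Hoechst, and PNC-positive cells counted.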
LMNA splice mod – qHTS Assay for Modulators of Lamin A Splicing | Potency, µM (top dose mostly 46.1 µM), for the others: top-dose ratio change, negative = inhibition, actives largely listed as inhibitors | 0.01% of 200,000 active | HeLa LMNA splicing GFP/RFP minigene ratio, 48 h; active = well fitted inhibition curve with a large enough effect in the signal ratio, with a control signal flat, not every such curve was filed as active; inconclusive = small, poorly fitted or top-dose-only effect, or effect the other way, or a change in a side signal; the % refers to the signal ratio; also: potency is read from the fitted curve at half-maximal effect
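S3 HeLa cells stably expressing lamin A-EGFP splicing minigene plus DsRed2, 600 cells/well, 48 h compound exposure at 37C. Laser-scanning cytometry; analysed as GFP (500-530 nm)/RFP (575-640 nm) total intensity ratio; 0.5% DMSO vehicle.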
An asterisk follows results filed as active; ? = inconclusive; . = not tested or not shown; [ ] = another dose, or the depositor's remark. Unless noted, calls follow the shape of the dose curve; as a rule, active = well fitted inhibition curve with a large enough effect (not every such curve was filed as active); inconclusive = small, poorly fitted or top-dose-only effect, or another doubt; inactive = no such curve, though single readings can be large or run the other way. Unless noted, % is scaled to controls: 0 for no effect and ±100 for the full control effect.

SMILES | ALDH1A1 inh | HPGD block | ALOX12 inhib | PNC assembly inh | LMNA splice mod
O=C(Oc1csc(=S)n1C(=O)c1ccccc1)c1ccccc1 | 3.2µM* | 4.5µM* | 0% | 5 | 0%
COc1cc(NS(=O)(=O)c2ccc3c(c2)CCCN3C(C)=O)cc(OC)c1OC | . | . | . | . | 22%[46 µM]
Cc1ccccc1C=Nc1ccccc1C(N)=O | ? | ? | 4% | -86* | ?
C[C@@H](NC(=O)/C(C#N)=C/c1ccc(O)c(O)c1)c1ccccc1 | -7% | -27% | ? | . | ?
Cc1cc(NC(=O)N(C)CCc2c(C)nn(C)c2C)ccc1Br | . | . | . | . | -9%[46 µM]
O=C(Nc1cccc2cccnc12)[C@@H]1[C@@H](C(=O)O)[C@H]2CC[C@@H]1O2 | 1%[13.5 µM] | 0% | -2%[11.4 µM] | . | .
Cc1cc(=O)oc2ccc(OCC(=O)N3CCc4ccccc43)cc12 | 16µM* | -20% | -3% | 13 | -9%
Cc1ccc(S(=O)(=O)/N=C(/c2ccc(F)cc2)N2CCCCC2)cc1 | 25µM* | -9% | 1% | ? | -10%
C#CCCCO/N=C1/C[C@@H](O)[C@@H](O)[C@@H]2[C@@H]3C(=O)N(CCC(=O)OCC)C(=O)[C@H]3CC[C@H]12 | 6%[13.5 µM] | . | . | . | .
Cc1cc(C(=O)N/N=C/c2cn[nH]c2-c2ccccc2)cs1 | 0% | -8% | -2% | -114* | -5%
Cc1cc(O)ccc1Nc1nc(-c2sc(N)nc2C)cs1 | 8.9µM* | 16µM* | -2% | 9 | 4%
CCc1ccc(-c2cc(C(=O)Nn3cnnc3)c3ccccc3n2)cc1 | ? | -22% | 1% | -82* | 0%
CCC(=O)OC1(C)C(=O)C=C2C=C(CCCNC(=O)OC(C)(C)C)OC=C2C1=O (configuration not stated) | 1% | -8% | 0% | . | .
CC(C)(C)C(=O)NC(=S)NNC(=O)c1sc2ccccc2c1Cl | ? | -15% | -2% | -112* | ?
COc1cc2nc(C3CCC3)nc(N3CCN(c4ccccc4OC)CC3)c2cc1OC | 28µM* | -13% | -7% | 22 | ?
N=C(N)SCc1cccc(-c2nc3ccccc3c(=O)o2)c1 | -8%[13.5 µM] | -1% | 4%[11.4 µM] | . | .
CC1CC(C)CN(C(=O)CNS(=O)(=O)c2ccc(Br)s2)C1 (configuration not stated) | -2% | -6% | -6% | 62 | -8%
Cc1csc(NC(=O)CCc2ccc(S(=O)(=O)N3CCOCC3)cc2)n1 | ? | -21% | 5% | 3 | -6%
CCN1CCN(CCCOc2ccc(Cl)cc2Br)CC1 | 13µM* | . | . | . | .
Nc1nc(SCCc2ccccc2)c2[nH]cnc2n1 | ? | ? | -3%[11.4 µM] | . | .
COc1ccccc1NS(=O)(=O)c1cccc(C(=O)N/N=C(\C)c2ccc3c(c2)OCCO3)c1 | 25µM* | -9% | -4% | 22 | 6%
Cc1ccccc1C(=O)c1c[nH]c(C(N)=O)c1 | 7.9µM* | -17% | -2% | -17 | 9%
COCCn1c(=O)c(-c2cn(C)c3ccccc23)nc2cnc(Oc3ccccc3)nc21 | ? | -3% | -3% | . | .
CCOCCCn1c(SCC(=O)OCC)nc2c(sc3ccccc32)c1=O | . | . | . | . | -9%[46 µM]
N#CC1=C(SCC(=O)c2cc3ccccc3oc2=O)NC(=O)C(C#N)C12CCCC2 (configuration not stated) | 1.1µM* | ? | -15% | -23 | -16%
COC(=O)C1=C(C)N(Cc2ccccc2)C2=C3C(=O)CCCC3[C@@](O)(C(=O)OC)C(=O)N2C1c1ccccc1 (some centres not stated) | 10%[13.5 µM] | . | . | . | .
N#Cc1c(Sc2ncc(C(F)(F)F)cc2Cl)nsc1C/C=N\OCc1ccccc1Br | 10µM* | -25% | -13% | -1 | 16%
